GSTO1 counter: inhibitors of recombinant GSTO1, primary screen, counter-screen for RBBP9 inhibitor project, biochemical, fluorescence polarization; Glutathione S-transferase omega-1 (Homo sapiens), P78417; activity-based probe fluorescence polarization; inhibition, % at 5.96 µM; 300,000 compounds, 1.1% hits;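 active = inhibition above the campaign mean inhibition plus 3 SD, cut at about 35% in these data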
Target sequence (P78417 whole entry, looked up): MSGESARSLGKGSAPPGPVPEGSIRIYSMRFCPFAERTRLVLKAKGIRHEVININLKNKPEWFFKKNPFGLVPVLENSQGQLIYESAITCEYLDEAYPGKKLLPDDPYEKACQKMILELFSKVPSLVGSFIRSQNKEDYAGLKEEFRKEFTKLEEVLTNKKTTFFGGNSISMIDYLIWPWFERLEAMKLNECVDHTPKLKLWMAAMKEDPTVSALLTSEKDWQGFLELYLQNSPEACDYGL
LYPLA2 counter: LYPLA2 inhibitors, primary screen, counter-screen for PME1 inhibitor project, biochemical, fluorescence polarization, FP-Rh probe ABPP; recombinant LYPLA2; 320,000 compounds, 0.38% hits; inhibition, % at 5.9 µM; Acyl-protein thioesterase 2 (Homo sapiens), O95372;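 active = inhibition above the screen-wide mean plus 3 SD, limit set per campaign, cut at about 26% in these data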
PAD4 inh: human PAD4 inhibitors, primary screen, biochemical, fluorescence polarization, 1536-well format; inhibition, % at 6.36 µM; recombinant PAD4, RCA probe fluorescence polarization; Protein-arginine deiminase type-4 (Homo sapiens), Q9UM07; 330,000 compounds, 0.41% hits;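 active = percent inhibition above a cutoff equal to the mean of all tested compounds plus 3 SD, cut at about 15% in these data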
PME-1 primary: PME-1 inhibitors via competitive probe labeling, primary screen, biochemical, fluorescence polarization, FP-Rh probe, HTS. recombinant PME-1. inhibition, % at 5.9 µM. 320,000 compounds, 0.53% hits. AID 2130, 2009;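 active = inhibition above the campaign mean of all compounds plus 3 SD, cut at about 26% in these data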;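 also: competitive labeling of PME-1 active site by serine hydrolase directed probe; inhibitors block probe labeling so polarization falls and inhibition rises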
Target sequence (Q9Y570 whole entry, looked up): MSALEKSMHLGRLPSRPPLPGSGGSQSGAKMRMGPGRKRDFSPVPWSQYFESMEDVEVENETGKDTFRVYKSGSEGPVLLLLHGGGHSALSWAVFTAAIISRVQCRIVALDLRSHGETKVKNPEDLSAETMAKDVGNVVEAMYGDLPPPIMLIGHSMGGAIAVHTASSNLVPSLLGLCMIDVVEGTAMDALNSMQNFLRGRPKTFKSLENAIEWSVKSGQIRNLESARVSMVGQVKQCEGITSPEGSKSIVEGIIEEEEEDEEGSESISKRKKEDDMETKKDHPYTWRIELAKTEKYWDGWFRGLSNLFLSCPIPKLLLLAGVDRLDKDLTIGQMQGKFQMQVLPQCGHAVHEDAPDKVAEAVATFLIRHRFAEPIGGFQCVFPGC
LYPLA1 inh: LYPLA1 inhibitors, primary screen, counter-screen for PME1 inhibitor project, biochemical, fluorescence polarization, FP-Rh probe ABPP; Acyl-protein thioesterase 1 (Homo sapiens), O75608; recombinant LYPLA1; inhibition, % at 5.9 µM; 320,000 compounds, 0.16% hits; AID 2174, 2009;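 active = inhibition above the mean of all tested compounds plus 3 SD, set per campaign, cut at about 14% in these data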;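 also: inhibitors block serine hydrolase probe labeling of LYPLA1 so polarization falls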
Fam108B inh: mouse Fam108B serine hydrolase inhibitors, primary screen, counter-screen for RBBP9 inhibitor project, biochemical, fluorescence polarization; 300,000 compounds, 0.33% hits; inhibition, % at 9.51 µM; recombinant Fam108B, FP-Rh probe fluorescence polarization;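 active = inhibition above the screen mean inhibition plus 3 SD, computed separately per campaign, cut at about 18% in these data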;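 also: inhibitors lower polarization as less probe binds the enzyme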
LYPLA2 confirm: LYPLA2 inhibitors, retest, confirmation, counter-screen for PME1 inhibitor project, biochemical, fluorescence polarization, FP-Rh probe ABPP. inhibition, % at 5.9 µM. AID 2232, 2010. shares compounds with LYPLA2 counter. recombinant LYPLA2. 1,100 compounds, 72% hits;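 active = mean inhibition across replicates above the hit cutoff set in the primary screen, cut at about 26% in these data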;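 also: blocked labeling of the enzyme by serine hydrolase FP-Rh probe lowers polarization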
A number is an active result. Sampled rows, rich in hits. Any-hit rate of the full collection: about 1.8%.

Screening O=C(c1ccc(CSc2nc3ccncc3[nH]2)cc1)N1CCN(c2cccc(Cl)c2)CC1 returned GSTO1 counter inactive, LYPLA2 counter 33, PAD4 inh inactive, PME-1 primary inactive, LYPLA1 inh inactive, Fam108B inh inactive and LYPLA2 confirm 31.
For O=C(CCCN1C(=O)c2cccc3cccc(c23)C1=O)N1CCN(c2ccccc2)CC1 the results were GSTO1 counter inactive, LYPLA2 counter 36.7, PAD4 inh inactive, PME-1 primary inactive, LYPLA1 inh inactive, Fam108B inh inactive and LYPLA2 confirm 40.1.
O=C1c2ccccc2-c2c1cccc2C(=O)N1CCN(C(=O)c2ccco2)CC1 was read as GSTO1 counter inactive, LYPLA2 counter inactive, PAD4 inh inactive, PME-1 primary inactive, LYPLA1 inh inactive and Fam108B inh inactive.
N#Cc1ccc(OCC(=O)N2CCN(c3ccc(C(F)(F)F)cn3)CC2)cc1 was read as LYPLA2 counter 64, PAD4 inh inactive, PME-1 primary inactive, LYPLA1 inh inactive and LYPLA2 confirm 32.
Screening CCOC(=O)N1CCN(C(=O)CCN2C(=O)COc3ccc(C)cc32)CC1 returned GSTO1 counter inactive, LYPLA2 counter inactive, PAD4 inh inactive, PME-1 primary inactive, LYPLA1 inh inactive and Fam108B inh inactive.
Screening O=c1oc2ccccc2n1CSc1nc2ccccc2s1 returned GSTO1 counter inactive, LYPLA2 counter inactive, PAD4 inh inactive, PME-1 primary inactive, LYPLA1 inh inactive and Fam108B inh inactive.
Screening COc1cc(SC)ccc1C(=O)OC(C)C(=O)Nc1ccc(NC(C)=O)cc1 (centres undefined) returned GSTO1 counter inactive, LYPLA2 counter inactive, PAD4 inh inactive, PME-1 primary inactive, LYPLA1 inh inactive and Fam108B inh inactive.
For CC(C)CCn1nnnc1C(c1ccc(F)cc1)N1CCC(C(N)=O)CC1 (centres undefined) the results were GSTO1 counter inactive, LYPLA2 counter inactive, PAD4 inh inactive, PME-1 primary inactive, LYPLA1 inh inactive and Fam108B inh inactive.
`COc1ccccc1/C=C/C=N\N1CCN(Cc2ccccc2Cl)CC1` gave GSTO1 counter inactive, LYPLA2 counter inactive, PAD4 inh inactive, PME-1 primary inactive, LYPLA1 inh inactive and Fam108B inh inactive.
Screening O=C(c1ccc(N2CCN(C3CC(=O)N(c4ccc(F)cc4)C3=O)CC2)cc1)c1cccnc1 (centres undefined) returned GSTO1 counter inactive, LYPLA2 counter 34.9, PAD4 inh inactive, PME-1 primary inactive, LYPLA1 inh inactive, Fam108B inh inactive and LYPLA2 confirm 31.6.
For CCN1C(=O)CC(C(=O)Nc2ccc(F)cc2)SC1=Nc1ccc2c(c1)OCO2 (centres undefined) the results were GSTO1 counter inactive, LYPLA2 counter 36, PAD4 inh inactive, PME-1 primary inactive, LYPLA1 inh inactive, Fam108B inh inactive and LYPLA2 confirm inactive.
`O=C(N/C(=C/c1ccccc1)C(=O)N1CCCCC1)c1ccco1` gave GSTO1 counter inactive, LYPLA2 counter inactive, PAD4 inh inactive, PME-1 primary inactive, LYPLA1 inh inactive and Fam108B inh inactive.
For Cc1ccc(NC(=O)CN2C(=O)S/C(=C\c3cccn3-c3cccc(C(=O)O)c3)C2=O)cc1C the results were GSTO1 counter inactive, LYPLA2 counter 36, PAD4 inh inactive, PME-1 primary inactive, LYPLA1 inh inactive, Fam108B inh inactive and LYPLA2 confirm 43.
Screening Cc1ccc(C(=O)O)cc1-c1ccc(/C=C2\SC(=O)N(CC(=O)Nc3ccccc3)C2=O)o1 returned GSTO1 counter inactive, LYPLA2 counter 27, PAD4 inh inactive, PME-1 primary inactive, LYPLA1 inh inactive, Fam108B inh inactive and LYPLA2 confirm 26.
Screening O=C1CCCN1CCCNc1ncnc2sccc12 returned GSTO1 counter inactive, LYPLA2 counter inactive, PAD4 inh inactive, PME-1 primary inactive, LYPLA1 inh inactive and Fam108B inh inactive.
`Cn1c(=O)c2c(ncn2CC(=O)N/N=C/C(Cl)=C/c2ccccc2)n(C)c1=O` gave GSTO1 counter inactive, LYPLA2 counter 32, PAD4 inh inactive, PME-1 primary inactive, LYPLA1 inh inactive, Fam108B inh inactive and LYPLA2 confirm inactive.
For CC(C)c1ccc(O)c(N)c1 the results were GSTO1 counter inactive, LYPLA2 counter inactive, PAD4 inh inactive, PME-1 primary inactive, LYPLA1 inh inactive and Fam108B inh inactive.
`COc1ccc(N2CCN(C(=O)C3CCN(S(=O)(=O)c4ccc5c(c4)oc(=O)n5C)CC3)CC2)cc1` gave GSTO1 counter inactive, LYPLA2 counter 32, PAD4 inh inactive, PME-1 primary inactive, LYPLA1 inh inactive, Fam108B inh inactive and LYPLA2 confirm 41.
Cc1cc(OC(C)C(=O)NCCN2CCOCC2)c2c(C)c(C)c(=O)oc2c1 (centres undefined) was read as GSTO1 counter inactive, LYPLA2 counter inactive, PAD4 inh inactive, PME-1 primary inactive, LYPLA1 inh inactive and Fam108B inh inactive.
For Cc1cc(C(=O)N2CCN(c3ccccc3Cl)CC2)c(C)o1 the results were PAD4 inh inactive.
For CC(/C=N/NC(=O)Cn1nnc(N)n1)=C\c1ccc(C(C)C)cc1 the results were GSTO1 counter inactive, LYPLA2 counter 62, PAD4 inh inactive, PME-1 primary inactive, LYPLA1 inh inactive, Fam108B inh inactive and LYPLA2 confirm 70.
`COc1ccc(-c2nc3ccccc3nc2-c2ccc(OC)cc2)cc1` gave GSTO1 counter inactive, LYPLA2 counter inactive, PAD4 inh inactive, PME-1 primary inactive, LYPLA1 inh inactive and Fam108B inh inactive.
CN(Cc1nc(-c2ccncc2)no1)S(=O)(=O)c1ccc(Br)cc1 was read as GSTO1 counter inactive, LYPLA2 counter 37, PAD4 inh inactive, PME-1 primary inactive, LYPLA1 inh inactive, Fam108B inh inactive and LYPLA2 confirm 36.
For Cc1ccc(-n2c(SCC(N)=O)nc3c(oc4ccccc43)c2=O)cc1 the results were GSTO1 counter inactive, LYPLA2 counter inactive, PAD4 inh inactive, PME-1 primary inactive, LYPLA1 inh inactive and Fam108B inh inactive.
`O=C(O)c1cc(NN=Nc2cccc([N+](=O)[O-])c2)cc([N+](=O)[O-])c1` gave GSTO1 counter inactive, LYPLA2 counter 28, PAD4 inh inactive, PME-1 primary inactive, LYPLA1 inh inactive, Fam108B inh inactive and LYPLA2 confirm 28.
